According to PubChem BioAssay AID489012 (National Center for Advancing Translational Sciences (NCATS), 2010):
Inconclusive results are not listed. A call without a number means that no potency is given here. The source made the active and inactive calls. Calls come from the whole dose curve; as a rule, active = well fitted activation curve with a large enough effect; inconclusive = small, poorly fitted or top-dose-only effect; inactive = no such curve, though single readings can be large or run the other way.

target: Relaxin receptor 1 (Homo sapiens) (UniProt Q9HBX9); assay: qHTS Assay for Agonists of the Relaxin Receptor RXFP1: RXFP1 Hit Validation; conditions: HEK293T-RXFP1 cAMP TR-FRET, 30 min; series mostly up to 115 µM; note: nearly all actives have a fitted effect of over 65% in size;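 for activation: cAMP rise lowers the TR-FRET signal in lysed cells with PDE4 inhibitor present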
Sequence (Q9HBX9 whole entry, looked up): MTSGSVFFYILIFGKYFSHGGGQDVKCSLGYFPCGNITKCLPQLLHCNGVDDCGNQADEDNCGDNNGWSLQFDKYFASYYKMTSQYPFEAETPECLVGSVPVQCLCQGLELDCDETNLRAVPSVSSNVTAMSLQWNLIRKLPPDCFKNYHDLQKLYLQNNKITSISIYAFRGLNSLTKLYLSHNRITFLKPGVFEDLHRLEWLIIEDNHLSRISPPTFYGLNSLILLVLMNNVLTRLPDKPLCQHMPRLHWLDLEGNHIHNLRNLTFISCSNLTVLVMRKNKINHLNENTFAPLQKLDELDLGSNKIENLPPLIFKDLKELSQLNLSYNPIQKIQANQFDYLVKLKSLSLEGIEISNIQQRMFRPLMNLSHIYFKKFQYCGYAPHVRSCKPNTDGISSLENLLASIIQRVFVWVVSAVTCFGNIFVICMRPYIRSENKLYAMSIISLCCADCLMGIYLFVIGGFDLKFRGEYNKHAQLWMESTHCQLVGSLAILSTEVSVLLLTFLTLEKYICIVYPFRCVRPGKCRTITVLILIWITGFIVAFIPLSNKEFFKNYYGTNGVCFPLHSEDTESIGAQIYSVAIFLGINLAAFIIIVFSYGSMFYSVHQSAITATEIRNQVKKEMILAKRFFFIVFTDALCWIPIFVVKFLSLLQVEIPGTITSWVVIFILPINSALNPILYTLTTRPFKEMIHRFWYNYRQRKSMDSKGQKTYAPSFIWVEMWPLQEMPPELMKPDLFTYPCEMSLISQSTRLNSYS
Potency is the fitted concentration of half-maximal effect.

| Structure (SMILES) | Potency |
| --- | --- |
| O=C(O)c1ccc(N=C2NC(=O)C(CO)(CO)S2)cc1 | inactive |
| O=C(Oc1ccccc1)Oc1ccc2c(c1)oc(=O)c1ccccc12 | 21.8 µM (active) |
| COc1cccc(C(=O)CSc2nnc(-c3cc(OC)cc(OC)c3)o2)c1 | 13.8 µM (active) |
| CN(C)c1ccc2nc3c(=O)[nH]c(=O)nc-3n(CC(O)C(O)C(O)CO)c2c1 (stereo not given) | inactive |
| O=C(NCc1nnc2c(C(F)(F)F)cc(Cl)cn12)c1cccnc1 | inactive |
| CCCC(=O)Nc1ncnc2c1ncn2[C@@H]1O[C@@H]2OP(=O)(O)OC[C@H]2[C@H]1OC(=O)CCC | 0.346 µM (active) |
| C=C[C@@]1(C)CC(=O)[C@]2(O)[C@@]3(C)[C@@H](O)CCC(C)(C)[C@@H]3[C@H](O)[C@H](OC(C)=O)[C@@]2(C)O1 | 0.0388 µM (active) |
| CN(Cc1ccccc1)C(=O)c1ccccc1NC(=O)c1ccco1 | inactive |
| COCCNC(=O)C(OC(=O)c1nsc(Cl)c1Cl)C(C)C (stereo not given) | inactive |
| CCOC(=O)CSc1nc(=O)n2cc(C)ccc2n1 | inactive |
| CC1(C)Cc2c(sc3c2c2ncnn2c2nnc(SCC(=O)NCc4ccco4)n32)CO1 | 6.16 µM (active) |
| C=C(C)C(=O)Nc1cccc(C2=NOC3(C2)C[C@@H](C(N)=O)N(C(=O)c2ccc(Cl)cc2)C3)c1 (stereo not given in full) | inactive |
| COc1ccc(/C=C2/SC(=O)N(CC(=O)Nc3cc(C)on3)C2=O)cc1OC | inactive |
| CN(C)CCCn1c(SCC(=O)Nc2nc(-c3cccc(Br)c3)cs2)nc2ccccc2c1=O | inactive |
| N#CCCSc1ncnc2c1oc1ccccc12 | 19.4 µM (active) |
| COc1ccc(C(=O)Nc2ccc(S(=O)(=O)Nc3onc(C)c3C)cc2)c(OC)c1 | 5.95 µM (active) |
| CC1C/C(=N\NC(N)=S)c2cc(Cl)ccc2S1 (stereo not given) | inactive |
| COC(=O)Cn1cnc2c(C#N)c3n(c2c1=O)CCCCC3 | 13.8 µM (active) |

| Structure (SMILES) | Potency |
| --- | --- |
| C=CCOc1c(Cl)cc(CNc2ccc(N(C)C)cc2)cc1OC | inactive |
| COC(=O)c1nc2ccc(N3CCOCC3)cc2c(C)c1C(=O)OC | 34.6 µM (active) |
| COc1ccc(NC(=O)CSc2nc(-c3ccc(C)cc3)cc(C(F)(F)F)c2C#N)cc1 | inactive |
| O=C(Nc1ccccc1C(=O)Nc1ccccc1)c1ccco1 | inactive |
| O=C(Nc1cccc(C(F)(F)F)c1)c1ccccc1NC(=O)C1CCCCC1 | 11.9 µM (active) |
| O=C(NC1CCCCCC1)c1cc2c(=O)n3ccccc3nc2s1 | 34.6 µM (active) |
| O=C(Nc1ccccc1C(=O)NCCc1ccc(O)cc1)c1ccco1 | inactive |
| Nc1ncnc2c1ncn2[C@@H]1O[C@H](COS(=O)(=O)O)[C@@H](O)[C@H]1O | 6.9 µM (active) |
| O=C(Nc1ccccc1C(=O)NCCc1ccccc1)c1ccco1 | inactive |
| O=C(Nc1ccccc1C(=O)N1CCNCC1)c1ccco1 | inactive |
| O=C(O)c1cc(-c2ccco2)nc2ccc(Br)cc12 | 19.4 µM (active) |
| COc1ccccc1CNS(=O)(=O)c1cc(CN2C(=O)c3cccnc3C2=O)ccc1OC | 30.9 µM (active) |
| Cc1ccc(C(=O)Nc2ccccc2C(=O)NCc2ccco2)cc1 | inactive |
| Cc1ccccc1NC(=O)CNc1ccccc1C(=O)NCc1ccco1 | inactive |
| COc1ccc(Nc2ncc(C#N)c(N)n2)c(OC)c1 | inactive |
| O=C(Nc1ccccc1C(=O)Nc1ccccc1C(=O)NCc1ccco1)c1ccco1 | 21.9 µM (active) |
| CCN(CC)S(=O)(=O)c1ccc(C)c(NC(=O)Cn2cnc3cc([N+](=O)[O-])ccc3c2=O)c1 | 38.9 µM (active) |
